# Source: PubChem BioAssay AID485313 (National Center for Advancing Translational Sciences (NCATS), 2010)
# Among all 320,000 compounds or so, about 7,600 (2.4%) were called active. Inconclusive results (about 3%) are left out. The list comes from a sample in which actives are over-represented; it also holds similar structures and randomly drawn compounds. Values without a mark were called inactive. The call rests on the fitted dose curve; in most records, active means well fitted activation curve with a large enough effect; inconclusive means small, poorly fitted or top-dose-only effect; inactive means no such curve, though single readings can be large or run the other way.
# Test: qHTS Assay for NPC1 Promoter Activators; further: nearly all actives have a fitted effect of over 60% in size;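 on activation: reporter is driven by a mutant NPC1 promoter; % of control where 0% means no effect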
# Conditions: Huh7 NPC1 promoter luciferase reporter, 24 h; series mostly up to 9.22 µM; activation: at the top concentration
# Summary of the method: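 Huh7 reporter cells (NPC1 promoter driving luciferase) are dosed with compound for 24 h at 37 °C, 5% CO2; luciferase detection reagent is then added and luminescence measured after 10 min at ambient temperature.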
# Potency means the concentration at half of the fitted maximal effect.
SMILES,activation,Potency
Cc1cc(CO)nn1-c1ccc([N+](=O)[O-])cc1,-0.734%,–
Cn1nc(-c2ccccc2)c2cc([N+](=O)[O-])ccc21,3.87%,–
Cc1cc(C)c2nc(NC(=O)C3CCCO3)sc2c1 (configuration not stated),–,3.98 µM (active)
Cc1nn(Cc2ccccc2)c(C)c1C(=O)NCCCN1CCCC1=O,-7.25%,–
Brc1ccc(-c2csc(N/N=C/c3cccnc3)n2)cc1,3.01%,–
CCOC(=O)C1CCN(C(=O)c2cccc(S(=O)(=O)N(CC)c3ccccc3)c2)CC1,-2.25%,–
CCOC(=O)C1CCCN(S(=O)(=O)c2ccc3c(c2)C(C)(C)C(=O)N3C)C1 (configuration not stated),-2.74%,–
CN(C(=O)CSc1nnc(-c2ccc3c(c2)OCO3)o1)C1CCS(=O)(=O)C1 (configuration not stated),-0.69%,–
CCC[C@H]1CCCC/C=C\CCCC(=O)OCCN1C(=O)OC(C)(C)C,-2.58%,–
CCCNS(=O)(=O)c1ccc(CCC(=O)NCc2cccnc2)cc1,-2.07%,–
CCN1/C(=C/C(=S)Nc2ccccc2)Sc2ccccc21,–,3.98 µM (active)
N#CC(=C1SC=CS1)c1nc(-c2ccccc2)cs1,18.5%,–
O=C(Nc1ccc(Br)cn1)c1ccc([N+](=O)[O-])cc1Cl,–,2 µM (active)
CC(C)C(NC(=O)c1c(F)cccc1F)C(=O)NCc1ccncc1 (configuration not stated),-0.474%,–
Cc1cc2nc(SCCN3CCOCC3)[nH]c2cc1C,–,3.98 µM (active)
COc1ccc(C(=O)NCc2nnc(SCCOc3ccccc3)n2C)cc1,-5.31%,–
Cc1ccc(CNC(=O)CC(NC(=O)c2ccccc2)c2ccccc2)cc1 (configuration not stated),-1.36%,–
O=C(CSc1nnc(Nc2ccccc2F)s1)NC1CCCC1,4.95%,–
Cc1ccc(C)c(NC(=O)c2ccc3nccnc3c2)c1,17.9%,–
Cc1ccccc1C(=O)NC(=S)Nc1ccc(N2CCN(C(=O)c3ccccc3)CC2)cc1,-5.56%,–
O=C(COC(=O)c1ccc2ncsc2c1)Nc1ccc(Cl)cc1,1.42% [at 1.84 µM],–
NC(=O)COC(=O)/C=C/c1ccc2ccccc2n1,-2.5%,–

SMILES,activation,Potency
O=C(CNC(=O)c1ccccc1Br)NCCSc1ccc(Br)cc1,-2.8%,–
COc1ccc(OCCCC(=O)NCCc2ccccc2)cc1,0.654%,–
Cc1noc(C)c1COc1ccc(C(=O)NCCOc2ccccc2)cc1,14%,–
NC(=O)C1CCN(C(=O)c2ccc(F)c(S(=O)(=O)N3CCOCC3)c2)CC1,-5.94%,–
COc1cc(OC)c(N2CC(C(=O)Nc3cc(Cl)ccc3N3CCOCC3)CC2=O)cc1Cl (configuration not stated),-16.2%,–
CCOC(=O)c1c(NC(=O)/C=C/c2ccco2)sc(C)c1C,-4.42%,–
O=C(NCCCc1ccccc1)c1cc(COc2c(F)cccc2F)on1,24.8%,–
CC(C)Cc1nnc(NC(=O)CCNC(=O)c2ccccc2Cl)s1,0.264%,–
Cc1ccc(CNC(=O)c2cccc3c2C(=O)c2ccc(N4CCC(C)CC4)cc2S3(=O)=O)cc1,13.2%,–
C/C(=N\Nc1nc2ccccc2[nH]1)c1cccs1,–,2 µM (active)
OCCCN1c2ccccc2Nc2nnc(-c3ccccc3)cc21,–,2.24 µM (active)
COc1cc2c(cc1OC)CN(C(C)C(=O)Nc1cccc(S(=O)(=O)N3CCOCC3)c1)CC2 (configuration not stated),-0.418%,–
Cc1cc(CN(C)C(=O)c2cc(COc3ccc(C)c(C)c3)on2)n[nH]1,–,2.51 µM (active)
Cc1ccccc1NC(=O)Cc1nc(COC(=O)c2cccnc2Cl)cs1,-1.43%,–
CC1CCCC(NC(=O)c2cc(S(=O)(=O)N3CCCCC3)ccc2Cl)C1C (configuration not stated),-5.92%,–
O=C(CN1CCN(S(=O)(=O)/C=C/c2ccccc2)CC1)Nc1ccc(N2CCOCC2)cc1,-4.53%,–
COc1ccc(N2C(=O)/C(=C\c3ccco3)N=C2SCC(N)=O)cc1Cl,-3.08%,–
CCOc1ccc(S(=O)(=O)N2CCCCC2)cc1NC(=O)CN1CCCC1c1cccs1 (configuration not stated),-18.7%,–
CCCCCOC(=O)NCCOC(=O)Nc1ccc(C(=O)OCC)cc1,-4.44%,–
COc1ccccc1OCCOc1ccc(/C=N/n2cnnc2)cc1,-0.813%,–
CCOc1ccc(NC(=O)COC(=O)C2CCC(=O)N2)c([N+](=O)[O-])c1 (configuration not stated),2.9%,–
CC1CCCCC1NC(=O)COC(=O)Cc1ccc(Cl)cc1 (configuration not stated),-1.97%,–

SMILES,activation,Potency
COc1ccc(CCNC(=O)COC(=O)c2cc(=O)c3ccccc3o2)cc1,-3.16%,–
N#Cc1ccc(OCC(=O)NC(=O)NC2CCS(=O)(=O)C2)cc1 (configuration not stated),-3.15%,–
Cc1ccc2nc(-c3ccc(Br)cc3)cn2c1,–,0.398 µM (active)
Cc1ccc(-c2noc(CC(c3ccccc3)c3ccccc3)n2)cc1,-0.556%,–
O=C(CCc1ccccc1)Nc1cccc(-c2nnc(-c3ccco3)o2)c1,15.9%,–
Cc1cccc(C)c1-n1c(C)cc(/C=C2\C(=O)NN(c3ccccc3)C2=O)c1C,14.8%,–
Cc1cc(/C=C2/NC(=O)NC2=O)c(C)n1-c1cccnc1,1.57%,–
N#Cc1nc(Cc2ccccc2)oc1NCCc1ccccc1,–,3.16 µM (active)
Cc1c(N=Nc2ccc(N(C)C)cc2)c(=O)n(-c2ccccc2)n1C,–,3.55 µM (active)
O=C(COC(=O)C1(c2ccc(F)cc2)CCCC1)N1CCNC1=O,0.411%,–
Cc1ccc(C)c(NC(=S)NNC(=O)c2csc(C)c2)c1,-1.13%,–
CCC(=O)NC(=Nc1nc2ccccc2s1)NC(=O)CC,–,1.26 µM (active)
COc1cc(C(C)=O)ccc1OC(C)C(=O)Nc1ccc(S(=O)(=O)N2CCCC2)cc1 (configuration not stated),0.351%,–
NC(=O)c1c(NC(=O)c2ccccc2)sc2c1CCCC2,–,3.98 µM (active)
O=C(O)c1ccc2c(c1)C(=O)N(c1ccc(/C=C/C(=O)c3ccccc3)cc1)C2=O,4.16%,–
O=C(COc1ccccc1Cl)N1N=C(c2cccs2)CC1c1ccco1 (configuration not stated),9.28%,–
CCN(CC(=O)Nc1ccc(C)c(S(=O)(=O)N(C)C)c1)Cc1ccccc1,7.28%,–
Cc1ccccc1OCCC(=O)OCC(=O)NCCc1ccc(S(N)(=O)=O)cc1,-2.56%,–
Cc1cc(C(=O)Nc2ccc(C)c(S(=O)(=O)N3CCOCC3)c2)c2ccccc2n1,-1.87%,–
O=C(COc1ccc2oc3c(c2c1)CCCC3)Nc1ccccn1,–,0.631 µM (active)
Cc1ccc(NC(=O)COC(=O)CN2CCCCCC2=O)c(C)c1,-4.74%,–
O=C(CSc1nc2ncccc2[nH]1)Nc1ccc2c(c1)OCCO2,11.2%,–

SMILES,activation,Potency
O=[N+]([O-])c1cccc(/C=N/Nc2ncc(Br)cn2)c1,–,2.82 µM (active)
CN1CCN(c2ccc(NC(=O)c3ccc4c(c3)[nH]c(=O)n4Cc3ccc(F)cc3)cc2)CC1,2.58%,–
O=C(c1ccc(Cl)c(S(=O)(=O)N2CCCCCC2)c1)N1CCN(c2ccc(O)cc2)CC1,-2.16%,–
Cc1ccc(OCC(=O)Nc2ccc(-c3nc4ncccc4o3)cc2)cc1,23.3%,–
CN(Cc1cnccn1)C(=O)c1cc(COc2cccc(C(F)(F)F)c2)on1,20.7%,–
CCCCCN1CC(O)=C(c2nc(-c3ccc(Cl)cc3)cs2)C1=N,0.95%,–
O=C(CSC(=S)N1CCOCC1)c1ccccc1,–,0.501 µM (active)
Cc1noc(C)c1/C=N/Nc1ccc2ccccc2n1,–,2.82 µM (active)
COC(=O)C1CCN(C(=O)c2cc(=O)[nH]c3ccccc23)CC1,-6.71%,–
CC1CCCN(c2ccc(C(=O)NCCc3ccccc3)cn2)C1 (configuration not stated),–,3.16 µM (active)
O=C(CSc1ncnc2c1nnn2Cc1ccc(F)cc1)NC1CCCC1,-10.9%,–
CC(=O)c1ccc(S(=O)(=O)N2CCC(Oc3ccc(-n4cnnn4)cc3)CC2)cc1,-3.83%,–
CCn1c(SCC(=O)Nc2ccc3c(c2)OCCO3)nnc1C(C)C,3.74%,–
COc1ccc(-c2cn3ccsc3n2)cc1,–,1.58 µM (active)
CC(=O)Nc1ccc(/C=C/C(=O)c2ccccc2)cc1,–,2.51 µM (active)
CCc1ccc(CN(C)C(C)C(=O)Nc2ccc(S(=O)(=O)N3CCCC3)cc2)cc1 (configuration not stated),-4.34%,–
CCOCc1c(C(=O)N2CCN(Cc3ccc(Br)s3)CC2)oc2ccccc12,-2.8%,–
O=C(CSc1nc2ccc([N+](=O)[O-])cc2[nH]1)c1ccc(Cl)cc1,4.6%,–
Cc1[nH]n(C)c(=O)c1C(=O)c1c(-c2c(Cl)cccc2Cl)noc1C,10.9%,–
Cc1cc(C(=O)NNC(=S)Nc2ccccc2C)cs1,–,3.16 µM (active)
COc1ccccc1-n1ccnc1SCC(=O)NC(C)(C)C,-0.961%,–
Cc1ccc(NS(=O)(=O)c2ccc3c(c2)CC(=O)N3)cc1Cl,0.741%,–

SMILES,activation,Potency
O=C(O)/C=C/c1ccc2c(c1)OCCO2,-0.0021%,–
Cc1ccc(S(=O)(=O)N(Cc2ccc(Cl)cc2)c2ccccc2C(=O)NCc2cccnc2)cc1,-3.62%,–
CCCCCCCCC(=O)NCCOc1ccccc1,-1.35%,–
COC(=O)[C@]1(C)CCC[C@@]2(C)C3CC[C@]4(OC(C)=O)C[C@@]3(CCC21)CC4=NO (some centres not stated),4.54%,–
COc1ccc(NC(=O)CS(=O)(=O)c2ccccc2)cc1,22.2%,–
Cc1ccc(S(=O)(=O)N(C)C)cc1NC(=O)c1ccc(-n2cncn2)c([N+](=O)[O-])c1,-1.61%,–
COc1ccc(NS(=O)(=O)c2cccc(C(=O)NCCc3ccc(S(N)(=O)=O)cc3)c2)cc1,0.498%,–
COc1ccc(-c2csc(Cc3nc(O)cs3)n2)cc1,–,3.55 µM (active)
CC(C)CNC(=O)C(=O)NCc1ccccc1,0.8%,–
COc1ccc(-c2nn(-c3ccccc3)cc2/C=C\C(=O)Nc2ccc(C(=O)O)cc2)cc1,-2.75%,–
COc1ccccc1C(CNC(=O)c1cccc(S(=O)(=O)Nc2ccc(F)cc2)c1)N(C)C (configuration not stated),-2.49%,–
O=C(COC(=O)C1CC2CCCC(C1)C2=O)NC(=O)c1ccccc1 (configuration not stated),1.55%,–
CC(C)NC(=O)N1CCN(c2ccncc2S(=O)(=O)N2CCCCC2)CC1,-6.15%,–
CCN(C(=O)CSc1ncnc2sccc12)c1c(N)n(Cc2ccccc2)c(=O)[nH]c1=O,-2.5%,–
CCCc1cc(-c2nc(-c3ccc(C)cc3)cs2)ccn1,1.46%,–
N/C(=N\OC(=O)c1cc(-c2ccccc2)nc2ccccc12)c1ccncc1,3.57%,–
Cc1nc(Cl)cc(N/N=C/c2ccccc2)n1,10.4%,–
Nc1c(C(=O)OCC(=O)Nc2ccc(OC(F)F)cc2)[nH]c(=O)[nH]c1=O,0.835%,–
O=C(CN1CCCSc2ccccc21)N1CCN(S(=O)(=O)c2ccccc2)CC1,-2.36%,–
